# Values joined by “and” are separate entries in the source; they are usually repeats but may differ in a detail not shown here. Equal entries are not always repeated. Records with an inconclusive call do not appear. A call without a number means that no potency is given here. Some structures have more than one record in an assay (separate samples or runs), and their calls can disagree. Active and inactive are the calls of the source. Unless noted, calls come from the whole dose curve; as a rule, active = well fitted curve in the direction sought with a large enough effect in the repeat runs; inconclusive = weak or mixed curves; inactive = no such curve, though single readings can be large; an effect the other way counts as inactive or inconclusive.
# Key:
# [1] = qHTS assay to identify aromatase inhibitors - cell viability counter screen (AID 743084);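 note: cells stimulated with testosterone during compound exposure; nearly all actives have a fitted effect of over 55% in size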; note: potency is the fitted concentration of half-maximal effect
# [2] = target: Aryl hydrocarbon receptor (Homo sapiens) (UniProt P35869); test: qHTS assay to identify small molecule that activate the aryl hydrocarbon receptor (AhR) signaling pathway (AID 743085); note: nearly all actives have a fitted effect of over 15% in size; note: potency is the fitted concentration of half-maximal effect;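 for activation: HG2L7.5c1 human HepG2 liver cells with stably integrated DRE-driven firefly reporter; series mostly up to about 70 µM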
# Method in brief: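 A multiplexed format paired cell viability (CellTiter-Fluor fluorescence) with AhR-dependent luciferase output (ONE-Glo luminescence) in the same wells of HepG2 DRE-luc cells after 24 h compound exposure at 37C.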
# [3] = qHTS assay to identify small molecule that activate the aryl hydrocarbon receptor (AhR) signaling pathway - cell viability counter screen (AID 743086); note: nearly all actives have a fitted effect of over 45% in size; note: potency is the fitted concentration of half-maximal effect
# Method in brief: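 HepG2-AhR-luc (HG2L7.5c1) cells, 4000/well, were preincubated 5 h at 37C, exposed to compound in qHTS format for 24 hr at 37C, then given CellTiter-Fluor for 30 min; viability was read as fluorescence in the reporter wells.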
# [4] = qHTS assay to identify small molecule antagonists of the peroxisome proliferator-activated receptor gamma (PPARg) signaling pathway - cell viability counter screen (AID 743194); note: nearly all actives have a fitted effect of over 55% in size; note: potency is the fitted concentration of half-maximal effect
# Method in brief: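 PPARg-UAS-bla HEK293H cells were plated, rested 5 h at 37 C, then treated with compounds plus rosiglitazone (50 nM final) for 17 h at 37 C; viability was then read by CellTiter-Glo luminescence after 30 min at room temperature.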
# [5] = qHTS assay for small molecule agonists of the antioxidant response element (ARE) signaling pathway (AID 743202; active = well fitted activation curve with a large enough effect in the signal ratio in the repeat runs, not every such curve was filed as active; the % refers to the signal ratio; note: potency is the fitted concentration of half-maximal effect)
# Method in brief: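 Read-out: LiveBLAzer B/G FRET substrate fluorescence after 2 h at room temperature, following 16 h compound treatment at 37 C of HepG2 cells carrying an ARE-driven beta-lactamase reporter.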
# [6] = qHTS assay for small molecule agonists of the antioxidant response element (ARE) signaling pathway - cell viability counter screen (AID 743203; calls by dose curve; note: nearly all actives have a fitted effect of over 55% in size; note: potency is the fitted concentration of half-maximal effect)
# Method in brief: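 Following 16 hrs of compound treatment at 37C, HepG2 cells with an ARE-controlled beta-lactamase gene were lysed with CellTiter-Glo. Luminescence was read after 30 min at room temperature.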
# [7] = qHTS assay for small molecule activators of the heat shock response signaling pathway - cell viability counter screen (AID 743209); note: nearly all actives have a fitted effect of over 50% in size; note: potency is the fitted concentration of half-maximal effect
# Method in brief: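 Readout: CellTiter-Glo luminescence, 30 min at room temperature. System: HSE-bla HeLa cells, 1500/well, plated overnight. Treatment: compounds in DMSO, 5 h at 37 C.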
# [8] = qHTS assay for small molecule activators of the heat shock response signaling pathway (AID 743210; active = well fitted activation curve with a large enough effect in the signal ratio in the repeat runs, with a control signal flat, not every such curve was filed as active; the % refers to the signal ratio; note: series mostly up to about 63 µM)
# Method in brief: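 HSE-bla HeLa cells (beta-lactamase reporter under heat shock response elements) were exposed to compounds for 5 h at 37 C, then loaded with LiveBLAzer B/G FRET substrate for 2.5 h at room temperature before fluorescence reading.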
# [9] = qHTS assay to identify small molecule agonists of the peroxisome proliferator-activated receptor delta (PPARd) signaling pathway - cell viability counter screen (AID 743211); note: nearly all actives have a fitted effect of over 55% in size; note: potency is the fitted concentration of half-maximal effect
# Method in brief: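 Tox21 library compounds, delivered in DMSO, were incubated 17 h with PPARd-bla HEK293H cells; cytotoxicity was taken from CellTiter-Glo luminescence read 30 min after reagent addition.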
# [10] = qHTS assay to identify small molecule antagonists of the peroxisome proliferator-activated receptor delta (PPARd) signaling pathway - cell viability counter screen (AID 743213); note: nearly all actives have a fitted effect of over 50% in size; note: potency is the fitted concentration of half-maximal effect
# Method in brief: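 Cytotoxicity counter screen: CellTiter-Glo luminescence read 30 min after addition, in the same wells as the reporter assay. There, PPARd UAS-bla HEK293H cells (3000/well) were treated 17 h at 37 C with compound and 300 nM L165041.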
# [11] = qHTS assay to identify small molecule agonists of the farnesoid-X-receptor (FXR) signaling pathway - cell viability counter screen (AID 743218); note: nearly all actives have a fitted effect of over 45% in size; note: potency is the fitted concentration of half-maximal effect
# Method in brief: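 Parallel cytotoxicity test: compound-treated (16 h, 37 C) HEK 293T FXR-bla reporter cells were lysed with CellTiter-Glo and luminescence recorded.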
# [12] = qHTS assay to identify small molecule antagonists of the farnesoid-X-receptor (FXR) signaling pathway - cell viability counter screen (AID 743221; active = well fitted cell-killing curve with a large enough effect in the repeat runs, not every such curve was filed as active; note: nearly all actives have a fitted effect of over 50% in size; note: potency is the fitted concentration of half-maximal effect)
# Method in brief: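 Cytotoxicity is taken from ATP luminescence (CellTiter-Glo, 30 min, room temperature) in FXR-bla HEK 293T cells previously incubated 16 h at 37 C with compound and chenodeoxycholic acid at 50 uM final.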
# [13] = target: Peroxisome proliferator-activated receptor gamma (Homo sapiens) (UniProt P37231); test: qHTS assay to identify small molecule agonists of the peroxisome proliferator-activated receptor gamma (PPARg) signaling pathway (AID 743094; active = well fitted activation curve with a large enough effect in the signal ratio in the repeat runs, not every such curve was filed as active; the % refers to the signal ratio)
# Method in brief: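 Compounds dissolved in DMSO were added to PPARg UAS-bla HEK293H cells for 17 h at 37C, and reporter expression was quantified by fluorescence intensity after 1 h with LiveBLAzer B/G FRET substrate.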
# [14] = target: Peroxisome proliferator-activated receptor gamma (Homo sapiens) (UniProt P37231); test: qHTS assay to identify small molecule antagonists of the peroxisome proliferator-activated receptor gamma (PPARg) signaling pathway (AID 743191; calls by dose curve; note: nearly all actives have a fitted effect of over 30% in size; note: potency is the fitted concentration of half-maximal effect)
# Method in brief: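 GeneBLAzer PPARg UAS-bla HEK293H cells carrying a UAS-driven beta-lactamase reporter were plated at 3000 cells/well, preincubated 5 h at 37C, then given compound for 17 h at 37C; LiveBLAzer B/G FRET substrate was read after 1 h at room temperature.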
# [15] = target: Vitamin D3 receptor (Homo sapiens) (UniProt P11473); test: qHTS assay to identify small molecule agonists of the vitamin D receptor (VDR) signaling pathway (AID 743222; calls by dose curve)
# Method in brief: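 In VDR-bla cells, compound-induced beta-lactamase expression is quantified by FRET substrate fluorescence. Treatment lasts 16 h at 37C; substrate develops 2 h at room temperature.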
# [16] = target: Vitamin D3 receptor (Homo sapiens) (UniProt P11473); test: qHTS assay to identify small molecule antagonists of the vitamin D receptor (VDR) signaling pathway (AID 743223; active = well fitted inhibition curve with a large enough effect in the signal ratio in the repeat runs, not every such curve was filed as active; the % refers to the signal ratio; note: potency is the fitted concentration of half-maximal effect)
# Method in brief: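 Quantitative HTS in VDR-bla reporter cells stimulated with 1alpha,25-dihydroxyvitamin D3, 3 nM final. Compound exposure 16 h, 37C, 5% CO2. Read-out: beta-lactamase FRET substrate fluorescence, 2 h RT.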
# [17] = target: Peroxisome proliferator-activated receptor delta (Homo sapiens) (UniProt Q03181); test: qHTS assay to identify small molecule agonists of the peroxisome proliferator-activated receptor delta (PPARd) signaling pathway (AID 743212; calls by dose curve)
# Method in brief: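 GeneBLAzer PPARd UAS-bla HEK293H cells (beta-lactamase reporter under UAS control), plated and rested 5 h at 37 C, then exposed to compounds in DMSO at 37 C; LiveBLAzer B/G FRET substrate added, 2 h room temperature, fluorescence read.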
# [18] = target: Peroxisome proliferator-activated receptor delta (Homo sapiens) (UniProt Q03181); test: qHTS assay to identify small molecule antagonists of the peroxisome proliferator-activated receptor delta (PPARd) signaling pathway (AID 743215; active = well fitted inhibition curve with a large enough effect in the signal ratio in the repeat runs, not every such curve was filed as active; the % refers to the signal ratio;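 note: cells stimulated with agonist L165041 at 300 nM final during compound exposure; series mostly up to about 62 µM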)
# Method in brief: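 HEK293H UAS-bla, PPARd; agonist L165041 300 nM final with cpd in DMSO; 37 C 17 h; FRET substrate, RT 2 h; fluorescence intensity.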
# [19] = target: Bile acid receptor (Homo sapiens) (UniProt Q96RI1); test: qHTS assay to identify small molecule antagonists of the farnesoid-X-receptor (FXR) signaling pathway (AID 743217; active = well fitted inhibition curve with a large enough effect in the signal ratio in the repeat runs, not every such curve was filed as active; the % refers to the signal ratio)
# Method in brief: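 GeneBLAzer FXR-UAS-bla HEK 293T, CDCA-stimulated (50 uM final). Compound treatment 16 h, 37 °C. Detection: beta-lactamase cleavage of B/G FRET substrate, fluorescence.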
# [20] = target: Bile acid receptor (Homo sapiens) (UniProt Q96RI1); test: qHTS assay to identify small molecule agonists of the farnesoid-X-receptor (FXR) signaling pathway (AID 743220; active = well fitted activation curve with a large enough effect in the signal ratio in the repeat runs, not every such curve was filed as active; the % refers to the signal ratio)
# Method in brief: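 Beta-lactamase reporter under UAS control in GeneBLAzer FXR HEK 293T cells (5000/well) measured with LiveBLAzer FRET substrate after 2 h at room temperature. Compound exposure lasted 16 h at 37C.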
# Sequence of Peroxisome proliferator-activated receptor delta (Homo sapiens) (Q03181 whole entry, looked up): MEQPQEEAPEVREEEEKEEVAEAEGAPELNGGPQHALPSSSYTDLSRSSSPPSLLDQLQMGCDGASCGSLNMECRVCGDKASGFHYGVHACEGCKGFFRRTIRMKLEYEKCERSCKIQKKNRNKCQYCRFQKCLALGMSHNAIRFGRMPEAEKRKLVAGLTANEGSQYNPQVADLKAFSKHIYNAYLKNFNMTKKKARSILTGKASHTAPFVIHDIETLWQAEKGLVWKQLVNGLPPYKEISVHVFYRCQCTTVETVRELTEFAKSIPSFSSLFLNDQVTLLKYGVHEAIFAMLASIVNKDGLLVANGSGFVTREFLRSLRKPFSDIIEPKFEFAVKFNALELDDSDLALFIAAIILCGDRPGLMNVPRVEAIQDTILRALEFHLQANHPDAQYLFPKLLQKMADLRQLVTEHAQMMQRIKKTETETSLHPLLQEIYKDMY
# Sequence of Bile acid receptor (Homo sapiens) (Q96RI1 whole entry, looked up): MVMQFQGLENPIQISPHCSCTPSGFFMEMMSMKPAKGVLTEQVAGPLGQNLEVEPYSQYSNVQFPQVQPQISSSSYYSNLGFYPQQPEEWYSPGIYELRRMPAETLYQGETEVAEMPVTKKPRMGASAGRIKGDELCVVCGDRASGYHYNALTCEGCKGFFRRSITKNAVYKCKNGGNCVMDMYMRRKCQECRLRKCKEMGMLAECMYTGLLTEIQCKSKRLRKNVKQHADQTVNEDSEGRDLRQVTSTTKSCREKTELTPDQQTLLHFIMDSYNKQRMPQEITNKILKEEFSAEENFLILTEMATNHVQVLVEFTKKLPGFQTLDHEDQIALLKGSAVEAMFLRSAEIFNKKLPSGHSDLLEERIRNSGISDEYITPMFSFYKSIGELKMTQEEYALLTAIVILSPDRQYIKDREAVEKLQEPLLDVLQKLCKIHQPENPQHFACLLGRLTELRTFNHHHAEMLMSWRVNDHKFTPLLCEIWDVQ
# Sequence of Vitamin D3 receptor (Homo sapiens) (P11473 whole entry, looked up): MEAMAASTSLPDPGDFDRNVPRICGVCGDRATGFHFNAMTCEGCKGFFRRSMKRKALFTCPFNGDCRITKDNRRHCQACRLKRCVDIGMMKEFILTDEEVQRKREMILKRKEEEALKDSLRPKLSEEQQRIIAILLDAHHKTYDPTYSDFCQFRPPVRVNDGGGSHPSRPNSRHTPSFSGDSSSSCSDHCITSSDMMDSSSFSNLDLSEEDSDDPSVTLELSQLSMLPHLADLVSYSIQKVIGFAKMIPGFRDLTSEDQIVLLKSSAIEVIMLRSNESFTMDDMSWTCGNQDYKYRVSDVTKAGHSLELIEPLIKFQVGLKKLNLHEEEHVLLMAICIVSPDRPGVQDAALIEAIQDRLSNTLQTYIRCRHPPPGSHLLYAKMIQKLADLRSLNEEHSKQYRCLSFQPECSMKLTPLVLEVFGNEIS
# Sequence of Aryl hydrocarbon receptor (Homo sapiens) (P35869 whole entry, looked up): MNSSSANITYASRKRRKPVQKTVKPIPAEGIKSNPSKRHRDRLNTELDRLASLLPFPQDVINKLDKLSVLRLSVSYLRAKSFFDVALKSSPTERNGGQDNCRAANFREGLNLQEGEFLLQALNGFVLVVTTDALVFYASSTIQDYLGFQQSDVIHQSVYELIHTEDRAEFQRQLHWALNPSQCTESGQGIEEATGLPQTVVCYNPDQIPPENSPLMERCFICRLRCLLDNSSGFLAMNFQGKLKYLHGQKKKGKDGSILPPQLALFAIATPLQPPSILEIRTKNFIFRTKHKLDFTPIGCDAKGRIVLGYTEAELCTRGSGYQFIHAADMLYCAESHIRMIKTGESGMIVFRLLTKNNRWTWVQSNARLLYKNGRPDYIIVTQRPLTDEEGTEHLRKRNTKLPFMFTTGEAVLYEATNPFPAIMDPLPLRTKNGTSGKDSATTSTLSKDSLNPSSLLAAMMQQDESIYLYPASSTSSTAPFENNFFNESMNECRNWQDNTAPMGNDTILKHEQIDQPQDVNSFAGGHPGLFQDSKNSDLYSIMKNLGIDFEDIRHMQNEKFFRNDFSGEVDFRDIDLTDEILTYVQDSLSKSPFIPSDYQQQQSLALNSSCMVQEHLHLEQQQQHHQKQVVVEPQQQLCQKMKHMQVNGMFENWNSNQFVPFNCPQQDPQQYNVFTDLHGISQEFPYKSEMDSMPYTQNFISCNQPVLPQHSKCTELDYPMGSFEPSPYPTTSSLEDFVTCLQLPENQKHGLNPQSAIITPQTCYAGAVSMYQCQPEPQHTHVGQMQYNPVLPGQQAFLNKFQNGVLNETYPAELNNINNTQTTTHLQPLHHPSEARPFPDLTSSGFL
# Sequence of Peroxisome proliferator-activated receptor gamma (Homo sapiens) (P37231 whole entry, looked up): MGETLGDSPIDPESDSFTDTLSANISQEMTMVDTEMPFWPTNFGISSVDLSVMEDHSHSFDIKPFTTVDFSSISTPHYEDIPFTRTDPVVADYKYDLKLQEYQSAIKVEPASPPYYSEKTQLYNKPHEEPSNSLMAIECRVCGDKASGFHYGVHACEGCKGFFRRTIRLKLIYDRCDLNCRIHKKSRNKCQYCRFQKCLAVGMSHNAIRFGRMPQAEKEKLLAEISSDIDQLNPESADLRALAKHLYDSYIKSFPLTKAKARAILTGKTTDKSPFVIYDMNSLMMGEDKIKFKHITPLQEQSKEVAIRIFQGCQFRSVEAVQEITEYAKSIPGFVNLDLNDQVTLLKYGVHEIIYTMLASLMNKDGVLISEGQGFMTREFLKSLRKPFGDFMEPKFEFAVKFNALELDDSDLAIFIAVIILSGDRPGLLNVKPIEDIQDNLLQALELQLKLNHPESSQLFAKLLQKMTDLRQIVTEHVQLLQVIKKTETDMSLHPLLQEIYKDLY
Structure (SMILES),Potency [1],Potency [2],Potency [3],Potency [4],Potency [5],Potency [6],Potency [7],outcome [8],Potency [9],Potency [10],Potency [11],Potency [12],Potency [13],Potency [14],Potency [15],Potency [16],Potency [17],Potency [18],Potency [19],outcome [20]
Cn1c(=O)c2c(ncn2C)n(C)c1=O,inactive and 55.1 µM (active),inactive,inactive and 69.4 µM (active),inactive,inactive,inactive,inactive,inactive,inactive,inactive,inactive,inactive,,,,,,,,
CC(=O)CCC(=O)O,inactive,inactive,inactive,inactive,inactive,inactive,inactive,,inactive,inactive,inactive,inactive,inactive,inactive,inactive,inactive,,,,
COc1ccc2c(c1)c(CC(=O)O)c(C)n2C(=O)c1ccc(Cl)cc1,inactive,inactive,inactive,inactive,inactive,inactive,inactive,inactive,inactive,inactive,inactive,,,,,,,,,
Cc1c(C(=O)O)c(O)cc2c1C(=O)c1c(O)c([C@@H]3O[C@H](CO)[C@@H](O)[C@H](O)[C@H]3O)c(O)c(O)c1C2=O,29.8 µM (active) and 13.3 µM (active) and 24.3 µM (active),inactive,26.6 µM (active) and 21.7 µM (active),inactive,,inactive,inactive,,inactive,inactive,inactive,inactive,inactive,inactive,inactive,inactive,inactive,inactive,inactive,inactive
CCCCCCCCCCCCCCCC[N+](C)(C)Cc1ccccc1,26.6 µM (active) and 49.4 µM (active),inactive,29.8 µM (active),25.3 µM (active) and 17.7 µM (active) and 33.5 µM (active),,63.1 µM (active) and 49.4 µM (active) and 29.8 µM (active),50.5 µM (active) and 44.4 µM (active) and 23.7 µM (active),,31.9 µM (active) and 8.86 µM (active) and 18.8 µM (active),22.6 µM (active) and 9.94 µM (active) and 13.3 µM (active),25.3 µM (active) and 22.3 µM (active) and 13.3 µM (active),63.6 µM (active) and 25 µM (active) and 16.8 µM (active),inactive,,inactive,63.6 µM (active) and 49.8 µM (active),,inactive,,inactive
CC(O)(P(=O)(O)O)P(=O)(O)O,inactive,inactive and 15.4 µM (active),inactive,inactive,inactive,inactive,inactive,,inactive,inactive,inactive,inactive,inactive,inactive,,,,,,
C1CCC(C(CC2CCCCN2)C2CCCCC2)CC1 (stereo not given),18.8 µM (active),inactive,18.8 µM (active),33.5 µM (active),,29.8 µM (active),33.5 µM (active),,26.6 µM (active),,23.7 µM (active),,,inactive,inactive,21.3 µM (active),,,,
O=C1c2c(O)cccc2Cc2cccc(O)c21,inactive,inactive,inactive,inactive,,inactive,inactive,inactive,inactive,inactive,inactive,inactive,inactive,,,,inactive,,inactive,inactive
C=C1CC[C@H](O)C/C1=C\C=C1/CCC[C@]2(C)[C@@H]([C@H](C)CCCC(C)C)CC[C@@H]12,inactive,inactive,inactive,61.1 µM (active),21.5 µM (active),,48.5 µM (active),,,43.2 µM (active),48.5 µM (active),,,54.4 µM (active),,,,,,inactive

# Source: PubChem BioAssay (Tox21)
